# Source: ChEMBL document CHEMBL3988442, “University of Dundee, Small-Polar-MMV Screening Library” (2021)
# Tested on: Trypanosoma cruzi
# Test: Trypanosoma cruzi phosphomannomutase and mannose-1-phosphate guanylyltransferase assay
# Type: functional
# Parameters: scale not given: direction of the effect not stated beside the values
# Conditions: 10 µM
row,SMILES,Percent Effect
1,Cc1nc[nH]c1CN1CCN(C(=O)c2cccs2)[C@H]2CS(=O)(=O)C[C@H]21,-2.81%
2,Cc1ccc(CCC(=O)N2CCCC(n3cncn3)C2)c(C)c1 (centres undefined),-6.02%
3,Cc1cc(-c2nn(C)c(Cl)c2CN2CCOCC2CC(=O)O)no1 (centres undefined),5.92%
4,CCc1nc(CN2CCCN(C(=O)c3cn[nH]c3CC)CC2)cs1,-0.282%
5,CCC(=O)N1CCC(Cc2nccnc2Nc2ccccn2)CC1,1.58%
6,Cn1cc(NC(=O)N2CCC(NS(C)(=O)=O)CC2)ccc1=O,-2.54%
7,CC(C)CC(=O)N1C[C@@H]2CCN(c3ncccn3)C[C@@H]2C1,0.375%
8,CN(Cc1ccc2c(c1)OCCO2)C(=O)Cn1ccccc1=O,-5.02%
9,Cc1ccc(N2CCC3(CCCN(C(=O)c4cccnc4)C3)C2)nn1 (centres undefined),-3.41%
10,O=C(c1cc[nH]n1)N1CCCC(c2cccc(-n3ccnc3)n2)C1 (centres undefined),-1.77%
11,COC(=O)C1CCN(C(=O)c2ccc(N(C)S(C)(=O)=O)c(C)c2)CC1,-31.3%
12,CC(=O)N(Cc1ncc(C)o1)C1CCN(CCCc2cnn(C)c2)C1 (centres undefined),1.41%
13,O=C(c1ccc(F)cc1Cl)N1CCC(Nc2cccnn2)CC1,5.41%
14,Cc1cc(CNc2cc(Cl)ccc2OCCS(C)(=O)=O)no1,7.42%
15,CN1[C@H](Cn2cccn2)C[C@@H]2CN(C(=O)Cc3cccs3)CC[C@@H]21,-3.56%
16,Cc1cccc(CN2C[C@@H]3COC[C@]3(CNC(=O)c3ccsc3)C2)n1,1.27%
17,COc1ccc(C2CC(=O)Nc3c2nc2n3CCCC2)cc1OC (centres undefined),-4.56%
18,CN(C)CCN1CCC2(CCN(C(=O)c3ccc(F)cc3)CC2)C1=O,-5.44%
19,COc1c(CNC2CCc3cc(F)ccc32)c(C)nn1C (centres undefined),-0.187%
20,Cc1ccc(NC2CCN(C(=O)c3cc(C(N)=O)cs3)CC2)nn1,1.41%

row,SMILES,Percent Effect
1,COC[C@@H]1CC[C@H]2[C@H](CCN2S(=O)(=O)c2ccc(OC)cc2)O1,-0.876%
2,NC(=O)CN1CCC(C(=O)N2CCCC(OCc3cccnc3)C2)CC1 (centres undefined),-2.23%
3,Cc1ccc(F)cc1C(=O)N1C[C@@H](CN2CCOCC2)[C@@H](CO)C1,2.23%
4,CC(C)N1CCO[C@H]2CN(C(=O)c3ccc(N(C)C)cc3)C[C@H]21,-6.13%
5,O=C(c1cc(C2CC2)on1)N1CCCC(n2cncn2)C1 (centres undefined),9.48%
6,CC(Cn1cccn1)NC(=O)N1CCN(Cc2cccs2)CC1 (centres undefined),5.42%
7,Cc1nc(-c2ccc(C(=O)O)cc2)cc(C2CCN(C(C)C)C2)n1 (centres undefined),-1.18%
8,O=C(Nc1nnc(C2CC2)s1)NC1CCN(Cc2ccccc2)C1 (centres undefined),-2.35%
9,Cc1cc(C(=O)NCc2ccnc(N3CCN(C)CC3)c2)c(C)s1,-0.657%
10,CC(Cn1cccn1)NC(=O)NCc1cccnc1OC1CCCC1 (centres undefined),4.42%
11,Cn1ccc(CN2CCC(NC(=O)Cc3ccccc3)CC2)cc1=O,6.85%
12,CN(C)CC(=O)N1CCC2(CCN(Cc3ccccn3)C2=O)C1 (centres undefined),-2.63%
13,CC(C)n1ccnc1C1CCN(C(=O)c2ccccc2)CC1,9.8%
14,Cc1nccn1-c1cccc(C2CCCN2S(=O)(=O)N(C)C)n1 (centres undefined),1.77%
15,O=C(c1ccccn1)N1CCN(c2ccc(-c3cccnc3)nn2)CC1,1.31%
16,Cc1ccccc1-c1cc(C(=O)NCCN2CCCS2(=O)=O)[nH]n1,9.3%
17,Cc1cc2cc(C(=O)N3CC[C@H](O)[C@]4(CCCO4)C3)ccc2o1,2.17%
18,CC(C)n1[nH]c(=O)c2c1NC(=O)CC2c1ccc2ncccc2c1 (centres undefined),-2.62%
19,O=C(C1CCC1)N1CCn2c(COc3ncccn3)nnc2C1,-5.36%
